Hits are enriched below; roughly 4.2% of the tested compounds scored in any of these assays.
PLK1 PBD block: blocks phosphopeptide binding to human PLK1 polo-box domain; Plk1 PBD binding of FITC phosphopeptide, fluorescence polarization; Potency, µM, actives largely listed as inhibitors; 2.8% of 360,000 active; P53350; note: series mostly up to about 57 µM; nearly all actives have a fitted effect of over 65% in size
VDR inh: vitamin D3 receptor (human) inhibition; Potency, µM, hits mostly inhibitors; 0.93% of 400,000 active; VDR-SRC2-3 peptide fluorescence polarization, 2 h
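Fluorescence polarization assay measuring small-molecule disruption of VDR binding to the coregulator peptide SRC2-3. Compounds were pin-transferred (23 nl) into the reagent mix and incubated 2 h at room temperature before reading.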
ALOX12 inh: ALOX12 (human) lipoxygenase inhibition; P18054; purified 12hLO, xylenol orange hydroperoxide absorbance; Potency, µM (titrated, usually from 108 µM), usual class: inhibitors; 1.1% of 580,000 active; AID 1671190
Target sequence (P18054 whole entry, looked up): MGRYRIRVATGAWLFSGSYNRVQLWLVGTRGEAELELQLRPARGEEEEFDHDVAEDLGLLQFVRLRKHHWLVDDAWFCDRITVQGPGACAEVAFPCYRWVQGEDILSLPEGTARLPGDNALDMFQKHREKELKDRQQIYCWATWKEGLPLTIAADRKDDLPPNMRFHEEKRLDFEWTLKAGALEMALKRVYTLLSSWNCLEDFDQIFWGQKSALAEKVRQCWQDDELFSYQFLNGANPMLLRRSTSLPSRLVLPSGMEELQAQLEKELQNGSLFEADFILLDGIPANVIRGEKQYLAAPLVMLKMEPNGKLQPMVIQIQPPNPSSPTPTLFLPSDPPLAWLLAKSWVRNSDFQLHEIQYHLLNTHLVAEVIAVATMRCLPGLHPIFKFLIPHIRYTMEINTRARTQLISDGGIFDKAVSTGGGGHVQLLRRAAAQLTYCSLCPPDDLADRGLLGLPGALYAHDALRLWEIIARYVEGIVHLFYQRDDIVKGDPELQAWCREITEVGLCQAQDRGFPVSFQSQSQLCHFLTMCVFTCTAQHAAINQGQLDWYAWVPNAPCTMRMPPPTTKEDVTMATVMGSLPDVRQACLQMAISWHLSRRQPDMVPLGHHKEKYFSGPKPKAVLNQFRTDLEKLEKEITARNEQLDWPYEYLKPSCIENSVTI
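Hydroperoxide product was detected by ferrous iron/xylenol orange as the 573 to 405 nm absorbance ratio. Arachidonic acid at 40 uM (final) was turned over for 30 min at room temperature by 150 nM human 12hLO, pH 7.0 Hepes buffer, after 15 min compound preincubation.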
Sfp PPTase inh: blocks B. subtilis Sfp PPTase activity. Q9F4F7. Biochemical Sfp PPTase activity, qHTS. Potency, µM, usual class: inhibitors. 3.5% of 310,000 active;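 note: the enzyme is Sfp with the accession as filed and its product quenches rhodamine fluorescence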
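Sfp 15 nM + cpd, 15 min RT; start w/ rhodamine-CoA 5 uM, BHQ-2-YbbR 12.5 uM (final); 50 mM Hepes pH 7.6, 10 mM MgCl2, 0.01% NP-40, 0.01% BSA; read 525/598 nm at 0 and 30 min.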
Hits are given with their value; . = inactive; ? = inconclusive; / = no result shown. Calls come from the whole dose curve; as a rule, active = well fitted curve in the direction sought with a large enough effect; inconclusive = small, poorly fitted or top-dose-only effect, or another doubt; inactive = no such curve, though single readings can be large; an effect the other way counts as inactive or inconclusive.

SMILES	PLK1 PBD block	VDR inh	ALOX12 inh	Sfp PPTase inh
CCOC(=O)c1c(CSC(=N)N)n(-c2ccc(C)cc2)c2cc(Br)c(OC(C)=O)cc12	.	.	?	45µM
CC(=O)Nc1ccc(S(=O)(=O)NNC(=O)COc2ccc(Cl)cc2Cl)cc1	.	.	.	.
CN(C)c1ccc(NC(=O)CSC2=Nc3ccccc3C3=NC(CC(=O)NCc4ccc5c(c4)OCO5)C(=O)N23)cc1 (stereo not given)	/	.	.	/
CCOC(=O)c1c(-c2ccccc2)cn2c(C)cc(C)nc12	.	.	.	.
Cc1cccc(CCNC(=O)CC2C(=O)NCCN2Cc2ccc(F)c(F)c2)n1 (stereo not given)	.	.	.	.
Cc1cnc(C(=O)N2CCOCC(CO)C2)cn1 (stereo not given)	/	/	50.1µM	/
CCN(C(=O)c1cccc(F)c1F)[C@@H]1CCN(c2ncccc2C#N)C[C@H]1O	/	/	.	/
Cc1sc(N/N=C/c2ccco2)nc1-c1ccccc1	.	.	.	.
CC(NC(=O)c1cc(COc2ccc(-n3cncn3)cc2)on1)c1ccc(F)cc1 (stereo not given)	.	/	.	/
O=C(CNC(=O)c1ccccc1F)OCCCOC(=O)CNC(=O)c1ccccc1F	.	.	.	/
CC(C)NC(=O)c1sc(=S)n2c1[nH]c(=O)c1ccc(C(=O)NCCc3ccc(Cl)cc3)cc12	27µM	.	?	.
S=C(NCCc1ccccc1)Nc1ccc(Cl)cc1Cl	.	.	?	.
O=C(NCCCn1ccnc1)c1cccc(S(=O)(=O)N2CCCCCC2)c1	.	.	.	.
O=C(CSc1nnc(-c2cccnc2)n1-c1ccccc1)Nc1ccccn1	3.36µM	.	.	.
CCCC(=O)N1CCc2cc(OC)c(OC)cc2C1c1cc2cc3c(cc2[nH]c1=O)OCO3 (stereo not given)	.	.	.	/
CS(=O)(=O)c1ccc(C(=O)Nc2ccccc2Cl)cc1	.	.	.	.
CCOC(=O)c1cc(C#N)c(SCC(=O)Nc2ccc(C(C)=O)cc2)[nH]c1=O	.	.	.	.
CC1=NNC(=O)C1C(c1cccc(O)c1)C(C#N)C#N (stereo not given)	.	.	.	.
O=S1(=O)CC(O)C(O)CS1 (stereo not given)	11µM	/	?	/
COc1ccc(C(=O)NC(=S)NCCc2ccccc2)cc1	.	.	16µM	.
Cc1ccc(S(=O)(=O)N2CCN(C(=O)CNC(=O)c3ccc(Br)o3)CC2)cc1	.	.	.	/
CCCCCCCCOc1cccc(OCC(=O)O)c1	/	/	.	/
Cc1ccc(C)c(NC(=S)N/N=C2/CCCCc3ccccc32)c1	.	.	50µM	.
COc1ccc(C(=O)COc2ccc3c(c2)OCO3)cc1OC	/	/	45µM	/
COC(=O)c1ccccc1NC(=O)c1sc(N)nc1C	.	.	.	.
SMILES	PLK1 PBD block	VDR inh	ALOX12 inh	Sfp PPTase inh
Oc1cccc2c(NC(=S)Nc3ccc(OC(F)F)cc3)cccc12	.	.	?	56.2µM
O=C(CN1C(=O)c2cccc3cccc1c23)Nc1cccnc1	30µM	.	.	.
Cc1ccc(NC(=O)CSc2nnc(C)c(=O)n2N)cc1Cl	.	.	.	.
COc1ccc(S(=O)(=O)Nc2ccc3c(c2)OCO3)cc1C	.	.	.	.
COc1ccc(NC(=O)CN2C(=O)C(C)SC(C)C2=O)cc1 (stereo not given)	.	.	.	.
Cc1cc(NC(=O)CCC(=O)N(CC2CCCO2)C(C(=O)NC2CCCC2)c2cccnc2)no1 (stereo not given)	27µM	.	.	.
O=C(CCc1ncc(-c2ccccc2)o1)Nc1ccc(OCC(F)(F)F)cc1	/	/	.	/
CNC(=O)NC(=O)C(OC(=O)Cc1cccc(C(F)(F)F)c1)c1ccccc1 (stereo not given)	.	.	.	.
O=C(Cn1cc(S(=O)(=O)Cc2cccc(F)c2)c2ccccc21)N1CCOCC1	.	.	?	56µM
N[C@H](CCC(=O)N[C@H](CSN=O)C(=O)NCC(=O)O)C(=O)O	/	/	.	32µM
CCOc1cc(NC(=O)c2ccccn2)c(OCC)cc1NC(=O)CC(C)C	21µM	.	.	.
c1ccc(CN2CCN(c3nc(NCc4ccco4)c4ccccc4n3)CC2)cc1	.	.	40µM	45µM
CCCC(NC(=S)NCC1CCCO1)C12CC3CC(CC(C3)C1)C2 (stereo not given)	.	.	39.8µM	.
COc1cc(/C=N/NC(=O)c2ccc(NC(=O)C3CC3)cc2)ccc1OC(C)=O	.	.	.	?
O=C(Cc1cccc(C(F)(F)F)c1)NC1(c2ccccc2)CCC1	/	/	35µM	/
O=C(Nc1ccccc1)C1C2/C=C\CCCCC21 (stereo not given)	27µM	.	.	.
Cc1ccc([N+](=O)[O-])cc1Nc1nc(N2CCCC2)nc(N2CCCC2)n1	18.9µM	79.4µM	.	.
COc1ccc(S(=O)(=O)N2CCC(c3cc(-c4cccc5ccccc45)n[nH]3)CC2)cc1	.	.	.	.
O=C(NCc1ccco1)C(c1ccco1)N(CCc1ccccc1)C(=O)Cn1nnc2ccccc21 (stereo not given)	3.8µM	.	.	?
COc1cccc(OC)c1C(=O)NCCSC1CCCCC1	26.7µM	?	.	.
Cc1c(/C=N/Nc2ccc(F)cc2)c(O)n(C)c(=O)c1C#N	19µM	.	.	.
N#CC(c1ccc(Cl)cc1)c1c(Cl)cc(-n2ncc(=O)[nH]c2=O)cc1Cl (stereo not given)	/	28.2µM	.	.
CCCn1c(CC)nc([N+](=O)[O-])c1S(=O)(=O)c1ccccc1	?	?	.	.
CCCCNC(=O)n1c(SC)nc2ccccc21	?	.	.	.
Cc1nc2ccc(NC(=O)CCS(=O)(=O)c3ccc(Cl)cc3)cc2s1	17µM	?	.	.
SMILES	PLK1 PBD block	VDR inh	ALOX12 inh	Sfp PPTase inh
O=C(O)CCc1ccc(-c2ccccc2)n1Cc1ccco1	.	.	?	35µM
CCOC(=O)N1CCN(CCC(=O)c2ccc(Br)cc2)CC1	0.67µM	18µM	?	50µM
C/C(=N/Nc1ccc(Cl)cc1)c1ccc(Br)s1	/	/	11.2µM	/
COc1ccc(OC)c2sc(N(CCCN(C)C)C(=O)CCS(=O)(=O)c3ccccc3)nc12	7.5µM	?	.	/
CC(C)CNc1ccc2nncn2n1	/	/	.	/
Cc1nc(-c2cnccn2)n(CC(=O)Nc2ccccc2)c(=O)c1C	/	/	.	/
Cc1csc(N)n1	.	.	.	?
Cc1[nH]c(C)c(S(=O)(=O)Nc2cccc(Cl)c2C)c1C(=O)N1CCCCC1	30µM	?	?	.
C/C=C/Cn1c(SCc2ccc(C)cc2)nc2c1c(=O)[nH]c(=O)n2C	21µM	?	?	.
CN1CCN(c2ccc(Cl)cc2NC(=O)c2ccc(S(=O)(=O)N(C)C)cc2)CC1	.	.	.	.
COc1ccc(NC(=O)C2CCN(S(=O)(=O)c3ccc(N4CCCC4=O)cc3)CC2)cc1OC	.	.	.	.

Source: PubChem BioAssay
